This passage reports Inhibition results from ChEMBL document CHEMBL4513141, “CO-ADD screening of NIH (USA) - Clinical Collection” (2021).

The test system of one assay is Klebsiella pneumoniae. To be noted: Concentration 20 uM; ASSAY_TEST Inhibition of Bacterial Growth; detection method Absorption (OD600); MEDIA CAMHB; plate type 384well; NBS; CORNING #3640; time 18 hr.
The next assay relates to Candida albicans. Conditions: 20 µM.
Another assay deals with Cryptococcus neoformans. Conditions: Concentration 20 uM; ASSAY_TEST Inhibition of Fungal Growth; detection method Resazurin; Absorption (OD600-OD570); plate type 384well; NBS; CORNING #3640. A general note: The colour change of resazurin is a common sign of viable cells or microbes.

Measured potencies and affinities stand elsewhere.

As a reminder, the Inhibition is the change of the read-out against control, counted positive when it falls. With `Cl.Cl.OCCN1CCN(CCCN2c3ccccc3Sc3ccc(C(F)(F)F)cc32)CC1` [FLUPHENAZINE HYDROCHLORIDE], the Inhibition in the assay with Klebsiella pneumoniae was 7.98%; with Candida albicans, 1.45%; in the assay on Cryptococcus neoformans, -8.76%.
On the same counts, the results for `CC(=O)OCC[N+](C)(C)C.[Cl-]` [ACETYLCHOLINE CHLORIDE] are 16.59%, 1.39% and -1.88%.
On the same counts, the results for `CN1[C@@H](CC(=O)c2ccccc2)CCC[C@H]1C[C@H](O)c1ccccc1.Cl` [LOBELINE HYDROCHLORIDE] are 19.91%, 2.98% and -5.47%.
With `CCCCCNC(=N)N/N=C/c1c[nH]c2ccc(OC)cc12.O=C(O)/C=C\C(=O)O` [TEGASEROD MALEATE], the Inhibition in the assay with Klebsiella pneumoniae is 6.68%; in the assay with Candida albicans it was 0.86%; with Cryptococcus neoformans it was -67.8%.
In the case of `Cl.O.Oc1cc2c(cc1O)[C@H]1c3ccccc3CN[C@@H]1CC2`, the results for the Inhibition in the assay with Klebsiella pneumoniae, in the assay with Candida albicans and with Cryptococcus neoformans were 11.23%, 1.34% and -4.18%, respectively.
Consider `Cc1ncc2n1-c1ccc(Cl)cc1C(c1ccccc1F)=NC2.Cl` [MIDAZOLAM HYDROCHLORIDE], for which the Inhibition is 2.84% in the assay with Klebsiella pneumoniae, 3.62% in the assay with Candida albicans and -0.63% in the assay on Cryptococcus neoformans.
Turning to `COC(=O)C[C@](O)(CCCC(C)(C)O)C(=O)O[C@@H]1C(OC)=C[C@]23CCCN2CCc2cc4c(cc2[C@H]13)OCO4` [OMACETAXINE MEPESUCCINATE], the Inhibition was found to be 9.21% in the assay on Klebsiella pneumoniae, 3.16% in the assay with Candida albicans and 1.94% with Cryptococcus neoformans.
With `C[C@]12Cc3c[nH]nc3C[C@@H]1CC[C@@H]1[C@@H]2CC[C@@]2(C)[C@H]1CC[C@]2(C)O` [STANOZOLOL], the figures for the Inhibition in the assay on Klebsiella pneumoniae, with Candida albicans and with Cryptococcus neoformans were 7.49%, 8.82% and -7.23%, respectively.
The like results for `Cl.O.Oc1ccc2c3c1O[C@H]1c4[nH]c5ccccc5c4C[C@@]4(O)C(C2)N(CC2CC2)CC[C@]314` were, in that order, -0.12%, 6.31% and -5.72%.
On to `N=C(NCc1ccc(Cl)cc1)SCCCc1c[nH]cn1` [CLOBENPROPIT], for which the values for the Inhibition in the assay with Klebsiella pneumoniae, in the assay on Candida albicans and in the assay with Cryptococcus neoformans were 6.85%, 2.99% and -0.61%, respectively.
The like results for `C#C[C@]1(O)CC[C@H]2[C@@H]3CCC4=CC(=O)CC[C@@H]4[C@H]3CC[C@@]21C` [NORETHINDRONE] were, in that order, 6.67%, 4.82% and 0.28%.
For the molecule `Cc1ccc(-c2nc3ccc(C)cn3c2CC(=O)N(C)C)cc1.Cc1ccc(-c2nc3ccc(C)cn3c2CC(=O)N(C)C)cc1.O=C(O)C(O)C(O)C(=O)O` [ZOLPIDEM TARTRATE], the figures for the Inhibition with Klebsiella pneumoniae, in the assay with Candida albicans and in the assay with Cryptococcus neoformans were 6.38%, 4.32% and -1.23%, respectively.
